Bioassay records as filed in PubChem.
An excerpt weighted towards active compounds, which were near 1.5% of everything screened.
MCL1-BIM inh – MCL1-BIM-BH3 interaction inhibition (human); Q07820; GST-MCL1 / FITC-Bim-BH3 fluorescence polarization; inhibition, % at 10.9 µM; 320,000 compounds, 0.68% hits; AID 2057;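 active = inhibition above the mean inhibition of all tested compounds plus 3 SD, set per campaign, cut at about 40% in these data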;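 note: 0% = DMSO wells and 100% = unlabeled Bim-BH3 peptide control; higher means more loss of mP so more displacement of Bim peptide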
MEX-5 binding – C. elegans MEX-5 TCR-2 RNA binding activity | Q9XUB2 | MEX-5/FITC-TCR2 RNA binding, fluorescence polarization; stronger effect = lower value | activity score (negative = inhibition of binding), % at 10 µM | 300,000 compounds, 0.38% hits | AID 1832;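 active = inhibition past about -25% in most replicates, and total fluorescence under double the plate's negative control median, limit read from the data; inconclusive = replicates evenly split on the limit, or fluorescence at least double controls; inactive = too little inhibition in most replicates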;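 note: 0% = DMSO and -100% = 5 µM competing unlabeled TCR2 RNA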
GLD-1 RNA inh – GLD-1-TGE RNA interaction inhibition (C. elegans); Q17339; 320,000 compounds, 0.44% hits; AID 2280; purified GLD-1 + fluorescein TGE RNA, fluorescence polarization; inhibition, % at 5.96 µM;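 active = percent inhibition above a per-plate cutoff, the plate mean of test compounds plus 3 SD, cut at about 30% in these data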;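 note: 0% = DMSO wells with GLD-1 and probe and 100% = wells lacking GLD-1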
Bcl-xL primary – blocks human Bcl-xL binding to Bim BH3 peptide. GST-Bcl-xL / FITC-Bim BH3 peptide fluorescence polarization. inhibition, % at 10.9 µM. 320,000 compounds, 0.7% hits. Q07817;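 active = inhibition above the mean of all tested compounds plus 3 SD, cutoff set per campaign, cut at about 30% in these data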;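 note: 0% = DMSO wells and 100% = unlabeled Bim-BH3 peptide competitor; inhibitors lower millipolarization by displacing the labeled peptide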
eLon inh – E. coli protease La inhibition; P0A9M0; 360,000 compounds, 0.42% hits; inhibition, % at 7.94 µM; AID 602123; purified E. coli Lon protease, fluorescence polarization; in the data active = inhibition above about 13%, passing the limit was not always enough;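 note: 0% = enzyme with probe and DMSO and 100% = no enzyme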
Target sequence (P0A9M0 whole entry, looked up): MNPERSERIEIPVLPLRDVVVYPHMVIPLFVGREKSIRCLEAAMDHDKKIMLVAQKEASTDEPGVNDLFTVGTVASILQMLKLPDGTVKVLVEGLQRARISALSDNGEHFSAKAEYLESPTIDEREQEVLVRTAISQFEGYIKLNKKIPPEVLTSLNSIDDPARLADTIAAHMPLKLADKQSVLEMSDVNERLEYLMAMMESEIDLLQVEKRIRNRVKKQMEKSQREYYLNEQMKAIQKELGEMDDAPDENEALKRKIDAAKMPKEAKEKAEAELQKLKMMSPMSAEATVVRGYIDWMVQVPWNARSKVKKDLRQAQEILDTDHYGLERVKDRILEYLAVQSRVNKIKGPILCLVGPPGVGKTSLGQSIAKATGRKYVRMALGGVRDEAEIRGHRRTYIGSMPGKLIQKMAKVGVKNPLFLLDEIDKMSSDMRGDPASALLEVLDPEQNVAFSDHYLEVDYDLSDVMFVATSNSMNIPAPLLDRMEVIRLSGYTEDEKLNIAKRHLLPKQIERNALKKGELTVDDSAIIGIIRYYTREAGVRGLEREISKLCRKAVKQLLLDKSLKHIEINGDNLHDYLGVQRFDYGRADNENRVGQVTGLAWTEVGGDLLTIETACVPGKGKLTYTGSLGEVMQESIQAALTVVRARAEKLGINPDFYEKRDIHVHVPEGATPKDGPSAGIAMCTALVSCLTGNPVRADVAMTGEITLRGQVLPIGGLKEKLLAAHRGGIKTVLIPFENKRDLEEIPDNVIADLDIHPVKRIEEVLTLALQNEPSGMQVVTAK
EBV gp42 inh – EBV gp42 inhibition. Fluorescence polarization binding assay, mP read-out. inhibition, % (tested at 21.74 µM). 220,000 compounds, 0.42% hits. AID 1085. Q1HVG2; in the data active = inhibition above about 50%
BCLXL inh confirm – Bcl-xL (human) inhibition, MCL1 counter-screen confirmation | shares compounds with MCL1-BIM inh | GST-Bcl-xL / FITC-Bim BH3 peptide FP binding | inhibition, % at 10.9 µM | 1,700 compounds, 54% hits | AID 2166;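 active = inhibition above a cutoff equal to the mean inhibition of all tested compounds plus 3 SD, cut at about 30% in these data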;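 note: 0% = DMSO wells and 100% = unlabeled Bim BH3 control peptide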
MCL1 BIM confirm – confirmation of human MCL1 and BIM-BH3 interaction inhibitors | 1,700 compounds, 61% hits | GST-MCL1 / FITC-Bim-BH3 fluorescence polarization | AID 2168 | inhibition, % at 10.9 µM | shares compounds with MCL1-BIM inh;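 active = inhibition above the average of all tested compounds plus 3 SD, cut at about 40% in these data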;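 note: 0% = DMSO wells and 100% = unlabeled Bim-BH3 control peptide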
An asterisk follows results filed as active; ? = inconclusive; nt = no result given; + = active, no number.

SMILES	MCL1-BIM inh	MEX-5 binding	GLD-1 RNA inh	Bcl-xL primary	eLon inh	EBV gp42 inh	BCLXL inh confirm	MCL1 BIM confirm
Nc1cc(Nc2ccc(Br)cc2)nc(N)n1	50.3*	-5.6	17.6	53.2*	0.7	33.9	43.8*	46.2*
O=C(O)CCN1C(=O)/C(=C\c2ccc(OCc3ccccc3)c(OCc3ccccc3)c2)SC1=S	4.4	-18.6	5.6	2.6	4.8	nt	nt	nt
CCOC(=O)c1c(C)[nH]c(C2=NNC(=Nc3ccc(OCC)cc3)SC2)c1C	69.6*	nt	17.1	76.7*	-6.5	9.6	21.3	13.1
CCOc1cccc(=O)c2c(C)n(-c3ccc(C(=O)O)cc3)c(C)c12	86.2*	-35.7*	29.4	59.1*	-1.5	-2.1	36.0*	53.3*
CC(C)N(C(=O)Nc1ccc2nsnc2c1)C(C)C	66.3*	1.3	28.1	52.0*	nt	3.9	28.4	24.3
CCc1ccc2nc(N(CCCN(C)C)C(=O)c3ccc(S(=O)(=O)N4CCCC4)cc3)sc2c1	43.6*	-0.8	-5.6	2.8	-3.4	nt	10.3	9.5
CN1C(=O)N(C)c2cccc3cccc1c23	-9.1	0.3	5.9	-0.5	-1.9	nt	nt	nt
COc1ccc2c(c1)C(C)(CCN)C(=O)N2C (centres undefined)	-0.1	-1.5	4.1	0.4	11.5	nt	nt	nt
Cc1cccn2c(=O)c3cc(C(=O)NCc4ccco4)c(=N)n(C(C)C)c3nc12	90.0*	?	49.3*	83.7*	-6.2	25.6	39.5*	63.1*
CC(C)C(=O)N1CCC1(C)C(=O)Nc1ccc(-n2cccc2)cc1 (centres undefined)	nt	nt	nt	nt	0.7	nt	nt	nt
CCN(CC(=O)Nc1c(F)cccc1F)C(=O)/C=C/c1ccc2ccccc2n1	86.5*	-1.5	0.5	31.8*	-23.0	nt	21.2	90.2*
Nc1ccc2c(c1)C/C(=C/c1ccco1)C2=O	105.3*	-45.2*	24.7	60.4*	-13.1	97.8*	97.3*	106.1*
COC(=O)c1c(C(=O)OC)c2ccccn2c1C(=O)c1ccc([N+](=O)[O-])cc1	3.6	0.4	-2.8	3.9	0.3	nt	nt	nt
CSCCC(NC(=O)OCc1ccccc1)NC(=O)OCc1ccccc1	nt	nt	nt	nt	-7.1	nt	nt	nt
COc1ccc(S(=O)(=O)N(C)C)cc1NC(=O)COC(=O)c1nn(C)c(=O)c2ccccc12	5.2	0.1	0.6	0.6	4.0	-4.7	nt	nt
COc1cc(/C=C2\CCCc3c2nc2ccccc2c3C(=O)O)cc([N+](=O)[O-])c1O	21.1	-7.7	0.7	16.5	5.6	nt	nt	nt
N#Cc1c(=O)c2nc(NCc3ccccc3)ncc2n2ccccc12	53.0*	-3.8	20.4	43.6*	1.8	7.1	32.4*	43.1*
COc1cc(/C=C2\CCCc3c2nc2ccccc2c3C(=O)O)cc(OC)c1O	14.5	-10.8	6.9	14.9	2.9	-6.0	nt	nt
Cc1ccc(N2C(=O)c3cccc4c(N5CCN(C)CC5)ccc(c34)C2=O)c2cccnc12	+	-58.3*	137.4*	+	nt	159.3*	+	+
COc1ccc(/C=C2\CCCc3c2nc2ccccc2c3C(=O)O)cc1OC	159.1*	-73.2*	119.9*	144.9*	nt	105.3*	170.0*	190.6*
O=c1[nH]c(C(Cl)Cl)nc2sc3c(c12)CCN(Cc1ccccc1)C3	101.8*	-9.4	23.2	77.8*	-40.7	56.2*	55.7*	77.5*
CCC(C)NC(=O)C1CCC(CNS(=O)(=O)c2ccc3c(c2)N(C(C)=O)CCO3)CC1 (centres undefined)	-0.9	0.0	-0.5	-1.2	2.8	nt	nt	nt
O=C(Cc1cnn(-c2ccccc2)c1)c1ccc(O)c(O)c1O	64.0*	-15.1	1.7	16.4	3.2	-8.2	13.6	39.6
Cc1ccc(NC(=O)/C(C#N)=C(\N)C(Cl)(Cl)Cl)nc1	70.3*	?	42.9*	72.5*	2.1	137.4*	170.9*	185.5*
N#CC1=C(N)Oc2cc(O)c(Cl)cc2C1c1ccccc1F (centres undefined)	56.6*	-46.2*	59.2*	78.4*	-167.8	nt	91.0*	118.3*
O=C(COc1ccc(Cl)cc1)OCc1ccc(Cl)cc1	nt	nt	nt	nt	-8.1	nt	nt	nt
Cc1ccc(C)c(S(=O)(=O)C(C#N)c2nc3ccccc3nc2N2CCCC2)c1 (centres undefined)	77.7*	-7.7	50.9*	77.2*	-14.9	110.3*	22.0	12.0
